A1 inh – inducers of caspase activity in MEF A1-2A-BIM cells, primary screen, A1 inhibitor project, cell-based, CaspaseGlo luminescence; caspase-Glo luminescence, 3 h; percent of clofoctol signal, DMSO as zero; caspase activation, % (no concentration beside the values); hit rate 0.51% among 21,000; AID 2241, 2010;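 active = most replicate scores above 10, or exactly half above 10 with mean activity above 10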;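 note: effector caspase 3 and 7 activity cleaving a DEVD luciferin substrate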
BJeLR viab HTS – BJeLR cell viability loss, primary screen, luminescence, CellTiterGlo ATP. BJeLR fibroblasts viability, 48 h; HRASV12, hTERT and SV40 LT/ST transformed. viability loss activity score, % (no concentration beside the values). hit rate 0.64% among 30,000. AID 2275, 2010; in the data active = viability loss activity score above about 50%;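 note: higher score means fewer live cells and less ATP luminescence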
The depositor's hits bear a star; u = inconclusive; x = no result given. Hits are enriched below; roughly 0.9% of the tested compounds scored in any of these assays.

SMILES	A1 inh	BJeLR viab HTS
NC(=O)C1C(=O)NC(c2ccccc2)=CC1c1ccc(Cl)cc1 (stereo not given)	x	-4
Cc1cc(-c2c(C(=O)Sc3ccccc3)c(C)nn2-c2ccccc2)no1	0	0
CCC(SC1=Nc2ccccc2C2=NC(c3ccccc3)C(=O)N12)C(=O)NCc1ccc(C)cc1 (stereo not given)	x	14
CC1OC(O[C@H]2CC[C@@]3(C)C(CC[C@]4(C)C3CC=C3C5CC(C)(C)CC[C@]5(C(=O)OC5OC(CO)C(OC6OC(CO)C(O)C(O)C6O)C(O)C5O)CC[C@]34C)C2(C)C)C(O)C(O)C1OC1OCC(O)(COC2OCC(O)C(OC3OCC(OC4OCC(O)(CO)C4O)C(O)C3O)C2O)C1O (stereo not given in full)	0	-5
Nc1cc(C(F)(F)F)ccc1Oc1ccc(C2CCCCC2)cc1	11*	5
c1ccc(CSc2nc3ccccc3n3cnnc23)cc1	x	1
CCCc1ccc(O)c(N)c1	1	-7
CC(C)(C)C(=O)Nc1c2c(nn1-c1cccc(Cl)c1)CS(=O)C2 (stereo not given)	x	-3
N#Cc1c(N)nc(Sc2ccc(Cl)cc2)c(C#N)c1-c1ccccc1	42*	6
CSC(SC)=C(C#N)C(=O)c1cccc(C(F)(F)F)c1	48*	u
O=C(c1ccc2c(c1)C(=O)c1ccccc1-2)c1ccccc1Br	0	5
COc1ccc(-c2nc3ccccc3s2)cc1	-7	60*
N#CSCC(=O)C12CC3CC(CC(C3)C1)C2	36*	23
Cc1cc(C)cc(NC(=O)Cn2c(=O)c3cccn3c3ccccc32)c1	56*	17
CCCNC(=O)c1cc2c(s1)CS(=O)(=O)C2	1	0
CCOc1ccc(-c2nc3ccc(-c4nc5ccc(N6CCN(C)CC6)cc5[nH]4)cc3[nH]2)cc1	0	126*
COc1cc([C@@H]2c3cc4c(cc3[C@H](O)[C@H]3COC(=O)[C@@H]23)OCO4)cc(OC)c1OC	3	93*
CC(=O)NCCOc1ccc(C2CCCCC2)cc1	0	1
c1cc(-c2nc3ccccc3s2)nc(-c2nc3ccccc3s2)c1	0	-2
O=C(NC1CCCCC1)N1c2ccccc2CCc2ccccc21	0	-1
CC(C)Cc1ccc(S(=O)(=O)N2CCCc3ccccc32)cc1	x	1
CC(=O)O[C@H]1[C@H](Oc2ccccc2COC(=O)C2(O)C=CCCC2=O)O[C@H](CO)[C@@H](O)[C@@H]1O (stereo not given in full)	0	-17
CCOC(=O)C(C)Sc1nc2c([nH]c3ccccc32)c(=O)n1-c1ccc(Cl)cc1 (stereo not given)	x	-1
CCCc1c(C(=O)O)c(O)cc2c1C(=O)c1c(O)cccc1C2=O	1	2
C=C(CO)C(=O)O[C@H]1CC(=C)[C@@H]2CC(=O)[C@H](C)[C@@H]2[C@H]2OC(=O)C(=C)[C@@H]21	0	69*
SMILES	A1 inh	BJeLR viab HTS
Cc1[nH]c2ccccc2c1C(O)c1cccnc1 (stereo not given)	1	-2
CCCCCC(=O)Cc1cc(O)c(O)c2c1C(=O)Oc1cc(O)c(C(=O)O)c(CCCCC)c1O2	1	99*
CCOc1ccc(-n2c(SCC)nc3c([nH]c4ccccc43)c2=O)cc1	x	-3
C[C@@H]1C[C@@H]2O[C@H]2/C=C/C=C\C(=O)Cc2c(Cl)c(O)cc(O)c2C(=O)O1	0	81*
Cc1ccc(-c2ccc(=O)n(CC(=O)NC3CCCC3)n2)cc1	1	-2
COc1ccccc1C1CCN(Cc2cccc3ccccc23)CC1	2	2
c1ccc2[nH]c(-c3cscn3)nc2c1	-5	59*
CCOc1ccc(-n2c(=O)c3sccc3n(CC(=O)NC3CCCC3)c2=O)cc1	x	-2

Compound activity from PubChem BioAssay.
